Compound activity deposited in PubChem BioAssay by several laboratories.
TWEAK-Fn14 inh = blocks TWEAK-Fn14 interaction in a reporter cell assay; inhibition, % at 10 µM; TWEAK-stimulated Fn14 reporter cells, luciferase luminescence, 8 h; hit rate 2% among 360,000; in the data active = inhibition above about 50%
HSF1 inhib = HSF1 inhibition; NIH3T3-HGL HSE-luciferase, MG132-induced, luminescence 8 h; stronger effect = lower value; activity change, negative = inhibition, % at 7.5 µM (by protocol); hit rate 0.77% among 300,000; AID 2098;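 active = more than half of replicate wells show activity change below -50%, luminescence cut by over half; inconclusive = some wells, but at most half, below -50%; inactive = no replicate well below -50%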;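 note: luciferase reports HSF-1 transcriptional activity via heat shock element; 0% = median of DMSO wells and -100% = zero luminescence signal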
LGR2 inh = blocks bursicon-induced cAMP signaling via Drosophila LGR2; HEK293 LGR2, CRE-luciferase, bursicon-stimulated, 4 h; inhibition, % at 9.99 µM; hit rate 0.35% among 380,000; AID 720647;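 active = drop in luminescence signal, shown as inhibition above about 50% in the replicate tests, limit read from the data, passing the limit was not always enough; inconclusive = probably only some replicates passing the limit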;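 note: agonist challenge used bursicon conditioned medium at about half maximal strength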
EBV LMP1 NFkB = reduces LMP1-driven NF-kappaB luciferase signal | AID 504558 | hit rate 0.69% among 350,000 | LMP1-induced NF-kappaB luciferase reporter cells, luminescence | inhibition, % at 12.5 µM; in the data active = inhibition above about 41%; inconclusive = no clear call, values can overlap the other calls;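 note: 0% = neutral control wells and 100% = reference inhibitor control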
TROY signal inh = blocks TROY-dependent signaling in reporter cells; inhibition, % at 10 µM; AID 1347056; Q293 LMP1-TROYcd NF-kB luciferase reporter, 4 h; hit rate 0.98% among 360,000;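 active = compounds whose plate-normalised and pattern-corrected inhibition of the luciferase reporter signal at the single screening dose is 50% or more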
HSF1 activator = increases HSF-1 driven luciferase reporter signal | NIH3T3-HGL HSF-1 luciferase reporter, MG132, 8 h; 100% = twice DMSO control signal | activation, % at 9 µM | hit rate 1.7% among 300,000 | AID 504408;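 active = mean replicate activation of at least 50% with a set share of replicates each reaching 50%; inconclusive = only one of those two conditions met; inactive = mean below 50% and too few replicates reaching it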;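 note: 0% = median of the neutral control wells and 100% = twice that signal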
Active calls of the source: *. In the library only some 3.6% were active in any assay of this set; here they are far more common.

Screening C[C@H](CO)N1C[C@H](C)[C@H](CN(C)Cc2ccc(-c3ccccc3)cc2)Oc2ccc(NC(=O)Nc3ccc(C(F)(F)F)cc3)cc2CC1=O returned LGR2 inh 4.
Screening COc1ccc(S(=O)(=O)N2c3ccccc3OCC2c2ccccc2)cc1 (stereo unspecified) returned TWEAK-Fn14 inh 79*, HSF1 inhib -6, EBV LMP1 NFkB 18, TROY signal inh 41 and HSF1 activator 1.
`COc1ccccc1N1CCN(Cc2cc(Br)c(O)c3ncccc23)CC1` gave TWEAK-Fn14 inh -43, HSF1 inhib -80*, LGR2 inh 33, EBV LMP1 NFkB 17, TROY signal inh 29 and HSF1 activator -84.
CCn1ncc(Br)c1C(=O)Nc1cccc(F)c1 was read as TWEAK-Fn14 inh -11, HSF1 inhib 4, LGR2 inh 5, EBV LMP1 NFkB 4, TROY signal inh 5 and HSF1 activator 8.
Screening CC(=O)c1ccc(OCCCC(=O)Nc2ccc(C)c(S(=O)(=O)N3CCCCC3)c2)cc1 returned TWEAK-Fn14 inh 51*, LGR2 inh -8, EBV LMP1 NFkB 18 and TROY signal inh 36.
Cc1cc2[nH]c3c4ccccc4nc(C)c3c2cc1C was read as TWEAK-Fn14 inh -72, LGR2 inh -8, EBV LMP1 NFkB -40 and TROY signal inh 78*.
`O=C(NCC1CCCCC1)[C@@H]1[C@@H](CO)[C@@H]2Cn3c(ccc(C4=CCCCC4)c3=O)[C@H]1N2` gave LGR2 inh -4.
`O=C(/C=C/c1cccc(Cl)c1)NCc1cccs1` gave TWEAK-Fn14 inh -17, HSF1 inhib 20, EBV LMP1 NFkB -8, TROY signal inh -52 and HSF1 activator 52*.
`C[C@@H]1CCCCO[C@H](CN(C)C(=O)Nc2ccc(F)cc2)[C@@H](C)CN([C@@H](C)CO)C(=O)c2cc(NC(=O)CCCN(C)C)ccc2O1` gave LGR2 inh -2.
Screening COc1ccc(CNC(=O)c2cccc3c(-c4ccc(F)c(F)c4)coc23)cc1OC returned TWEAK-Fn14 inh 64* and TROY signal inh 45.
For O=C(CSc1nnnn1Cc1ccccc1)NC1CCCCC1 the results were TWEAK-Fn14 inh 2, HSF1 inhib -3, LGR2 inh -3, EBV LMP1 NFkB 4, TROY signal inh 16 and HSF1 activator 7.
COc1ccc(CN(C)C[C@H]2OCCCC[C@@H](C)Oc3ccc(NS(=O)(=O)c4ccc(F)cc4)cc3C(=O)N([C@H](C)CO)C[C@H]2C)cc1 was read as LGR2 inh -1.
Fc1ccc(CSc2nncn2NCc2ccccc2)cc1 was read as TWEAK-Fn14 inh 77*, HSF1 inhib 5, EBV LMP1 NFkB -1, TROY signal inh 49 and HSF1 activator 7.
Screening S=C(NC1CCCCC1)NC1CC2C=CC1C2 (stereo unspecified) returned TWEAK-Fn14 inh -11, HSF1 inhib 65, EBV LMP1 NFkB -2, TROY signal inh -12 and HSF1 activator 85*.
`CCNc1nc(NCC)n2c(SC(C(=O)Nc3cc(Cl)cc(Cl)c3)c3ccccc3)nnc2n1` (stereo unspecified) gave TWEAK-Fn14 inh 67*, HSF1 inhib 1, LGR2 inh 2, EBV LMP1 NFkB -20, TROY signal inh 47 and HSF1 activator -11.
`COc1ccccc1C(=O)OCC(=O)c1cccc([N+](=O)[O-])c1` gave TWEAK-Fn14 inh -4, HSF1 inhib -76*, LGR2 inh 6, EBV LMP1 NFkB -3, TROY signal inh 1 and HSF1 activator -83.
For Nc1cc(N)nc(SCC(=O)Nc2ccc(Br)cc2Cl)n1 the results were TWEAK-Fn14 inh -18, HSF1 inhib 44, EBV LMP1 NFkB -23, TROY signal inh -22 and HSF1 activator 62*.
For O=C(NC1CCC1)[C@@H]1[C@@H](CO)[C@@H]2Cn3c(ccc(-c4ccccc4F)c3=O)[C@@H]2N1Cc1ccncc1 the results were LGR2 inh 17.
`COc1ccccc1C(=O)NCCC(=O)NNC(=O)Cn1ccc(C(F)(F)F)n1` gave TWEAK-Fn14 inh 15, HSF1 inhib -77*, LGR2 inh -1, EBV LMP1 NFkB 8, TROY signal inh -10 and HSF1 activator -82.
For O=C(COC(=O)c1ccc(O)cc1O)c1ccc(Cl)cc1 the results were TWEAK-Fn14 inh -21, HSF1 inhib 53, LGR2 inh -37, EBV LMP1 NFkB -4, TROY signal inh -56 and HSF1 activator 61*.
For COc1ccccc1-c1ccc([C@@H]2[C@@H](C#N)N(C(=O)C3CC3)[C@H]2CO)cc1 the results were LGR2 inh 2.
`Cc1ccc(/C=C/C(O)=C2/C(=O)N(C)C3(C)CC2c2ccccc2O3)cc1` (stereo unspecified) gave TWEAK-Fn14 inh 51*, HSF1 inhib 7, EBV LMP1 NFkB -1, TROY signal inh 2 and HSF1 activator 38.
`N#CC1=C(N)Oc2c(ccc3ccccc23)C1c1ccsc1` (stereo unspecified) gave TWEAK-Fn14 inh -4, HSF1 inhib 45, EBV LMP1 NFkB -6, TROY signal inh -61 and HSF1 activator 65*.
Screening COc1cccc(/C=C/C(=O)OCC(=O)c2c[nH]c3ccccc23)c1 returned TWEAK-Fn14 inh 15, LGR2 inh -2, EBV LMP1 NFkB -13 and TROY signal inh 12.
For O=C(C[n+]1cccc(C(=O)Nc2ccccc2)c1)c1ccc([N+](=O)[O-])cc1 the results were TWEAK-Fn14 inh 9, HSF1 inhib 60, LGR2 inh -5, EBV LMP1 NFkB -3, TROY signal inh 6 and HSF1 activator 132*.
`C[C@H](CO)N1C[C@H](C)[C@@H](CN(C)C(=O)NC2CCCCC2)Oc2ccc(NC(=O)CCN3CCOCC3)cc2CC1=O` gave LGR2 inh -9.
`CNC(=O)C[C@H]1CC[C@@H]2[C@@H](COc3ccc(NC(=O)Nc4ccc(F)cc4)cc3C(=O)N2C)O1` gave LGR2 inh -3.
Screening C[C@@H]1CN([C@H](C)CO)S(=O)(=O)c2ccc(-c3ccccc3F)cc2O[C@H]1CN(C)Cc1cncnc1 returned LGR2 inh -2.
For Nc1ccc(-c2nc3c(Cl)c(N)ccc3[nH]2)cc1 the results were TWEAK-Fn14 inh 61*, HSF1 inhib -5, EBV LMP1 NFkB 4, TROY signal inh -22 and HSF1 activator 1.
Screening C[C@@H]1CCCCO[C@H](CN(C)C)[C@H](C)CN([C@H](C)CO)C(=O)c2cc(NC(=O)Nc3ccc4c(c3)OCO4)ccc2O1 returned LGR2 inh 15.
`O=C(O)C1C2C=CC(O2)C1C(=O)Nc1ccc2c(c1)OCCO2` (stereo unspecified) gave HSF1 inhib -74* and HSF1 activator -77.
